Source: PubChem BioAssay
PglD inh: blocks C. jejuni PglD acetyltransferase activity. purified PglD enzyme, DTNB colorimetric CoA detection. inhibition, % at 12.5 µM. 360,000 compounds, 0.098% hits. AID 602405; in the data active = inhibition above about 16%, passing the limit was not always enough
CFTR F508del cor: CFTR F508del correction in bronchial cells; CFBE cells, YFP halide quenching; stimulated with forskolin plus potentiator P3; % fluorescence drop versus neutral controls; activity (quench increase), % at 7.58 µM; 350,000 compounds, 0.36% hits;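 active = mean added fluorescence quench of at least 8% versus neutral control, with both replicates also reaching 8%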;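 note: cells transiently co-express mutant CFTR-F508del with the halide-sensitive YFP; corrector assay measuring rescue of mutant channel to the surface after 24 h compound exposure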
C2C12 statin: suppressors of simvastatin-induced myotoxicity in C2C12 myotubes | ATP luminescence, 48 h; scaled: DMSO 0, geranylgeraniol control 100 | 330,000 compounds, 0.78% hits | rescue of ATP level, % at 7.49 µM;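 active = mean ATP rescue above about 67%, or every replicate alone reaching that limit, limit read from the data, passing the limit was not always enough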;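 note: myotubes were challenged with 10 µM simvastatin during compound exposure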
ARNT TACC3 PPI: ARNT/TACC3 interaction disruption | Q9Y6A5 | AlphaScreen His-ARNT PAS-B/GST-TACC3 binding, luminescence; TACC3 fragment carries E629A point mutation | inhibition, % at 9.99 µM | 390,000 compounds, 0.66% hits | AID 623870;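 active = mean inhibition of replicates at least 50% and at least half of replicates each reaching 50%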;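 note: 0% = complete ARNT plus TACC3 wells and 100% = ARNT alone without TACC3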
* = called active by the depositor; . = not tested or not shown; + = active, no number. An excerpt weighted towards active compounds, which were near 1.4% of everything screened.

SMILES | PglD inh | CFTR F508del cor | C2C12 statin | ARNT TACC3 PPI
O=C(N/N=C/c1c(O)n(CCc2ccccc2)c(=O)[nH]c1=O)c1ccncc1 | 3.1 | . | . | 74.5*
O=C1NC(=O)C(=Cc2ccc(N3CCOCC3)o2)C(=O)N1 | . | 9.2* | . | -3.1
COc1ccc(C#Cc2ccc([C@H]3[C@H]4CN(C(=O)Cc5cccnc5)CCCCN4[C@H]3CO)cc2)cc1 | -0.7 | -0.4 | . | 17.5
Cc1ccc(-n2c(O)c(/C=N/NC(=O)c3ccncc3)c(=O)[nH]c2=O)cc1C | . | -0.2 | . | 62.5*
COC(=O)[C@H]1[C@H](CO)[C@H]2Cn3c(ccc(-c4ccncc4)c3=O)[C@@H]1N2S(=O)(=O)c1ccccc1F | 1.8 | 0.3 | -16.0 | -7.2
C=CCn1c(O)c(C=NCCCOc2ccc(CC)cc2)c(=O)[nH]c1=S | 1.9 | . | 1.9 | -26.5
CC(=O)N1[C@@H]2c3ccc(-c4cccc(C(=O)N(C)C)c4)c(=O)n3C[C@H]1[C@H](CO)[C@H]2C(=O)O | . | -3.6 | . | .
O=C(N/N=C/c1c(O)n(-c2cccc3ccccc23)c(=O)[nH]c1=O)c1ccncc1 | 7.4 | -1.6 | . | 68.2*
O=C(O)[C@H]1[C@H](CO)[C@H]2Cn3c(ccc(-c4cncnc4)c3=O)[C@@H]1N2C(=O)NC1CCCC1 | -0.2 | -1.0 | 2.8 | -8.4
COC(=O)[C@@H]1[C@@H](CO)[C@@H]2Cn3c(ccc(-c4cccc(OC)c4)c3=O)[C@H]1N2C(=O)c1ccccc1F | -0.7 | 2.4 | -6.6 | -2.9
CC(=NNC(=S)N1CC2CCC(CC2)C1)c1nccs1 | . | -1.0 | . | 71.6*
Cc1nc2ccc(Cl)cn2c1P(=S)(N1CCOCC1)N1CCOCC1 | -2.4 | . | 93.1* | -2.9
COC(=O)[C@@H]1[C@@H](CO)[C@@H]2Cn3c(ccc(-c4ccccc4F)c3=O)[C@H]1N2C(=O)C1CC1 | -0.4 | 0.9 | -10.2 | -1.8
CC1CN(c2ccc([N+](=O)[O-])cc2Cl)CCN1 (stereo unspecified) | -1.9 | . | -2.0 | 48.9*
O=C(N/N=C/c1c(O)n(Cc2ccccc2)c(=O)[nH]c1=O)c1ccccc1O | . | . | 9.8 | 62.6*
CC12CN3CN(C1)CC(c1ccccc1)(C3)C2=O | . | . | 101.6* | -6.7
COc1cc(/C=C2/C(=O)NC(=O)N(c3ccccc3)C2=O)ccc1O | . | . | . | +
O=C(N/N=C/c1c(O)n(Cc2ccc(F)cc2)c(=O)[nH]c1=O)c1ccccc1O | -0.4 | -2.0 | . | .
CCOc1ccc(N=Cc2c(O)n(-c3ccc(C)c(C)c3)c(=O)[nH]c2=O)cc1 | -3.7 | 0.7 | -5.7 | .
CCCCCCC(=O)N/N=C/c1c(O)n(CCc2ccccc2)c(=O)[nH]c1=O | 2.6 | 5.2 | 14.4 | -27.0
CCCCCCC(=O)N/N=C/c1c(O)n(C(C)CC)c(=S)[nH]c1=O (stereo unspecified) | -4.3 | 4.4 | 6.9 | 49.9*
O=C(Cc1ccccc1)N1CC2(C1)[C@@H](c1ccccc1)[C@@H](CO)N2Cc1cccc(F)c1 | . | 2.8 | . | .
O=C(N/N=C/c1c(O)n(CCc2ccc(F)cc2)c(=O)[nH]c1=O)c1ccccc1 | 7.7 | -1.5 | . | .
O=C(Cc1ccccc1)N1C[C@H]2[C@@H](c3ccccc31)[C@@H](CO)N2Cc1ccccc1 | -0.9 | 0.9 | 2.7 | 4.2
Cn1ccnc1P(=S)(c1nccn1C)N1CCOCC1 | -2.8 | . | -7.9 | 2.2
SMILES | PglD inh | CFTR F508del cor | C2C12 statin | ARNT TACC3 PPI
COc1ccc(Cn2c(O)c(/C=N/NC(=O)c3ccncc3)c(=O)[nH]c2=O)cc1 | 1.6 | -0.8 | . | 58.0*
C[C@@H]1CN([C@H](C)CO)C(=O)c2c(c3ccccc3n2C)-c2ccccc2CO[C@H]1CN(C)C(=O)Oc1ccccc1 | . | 0.9 | . | .
O=c1[nH]c(=O)n(Cc2ccco2)c(O)c1C=NC1CC1 | 2.3 | . | 26.2 | 29.1
COc1cc([C@@H]2c3cc4c(cc3[C@@H](OC)[C@H]3COC(=O)[C@H]23)OCO4)cc(OC)c1O | 0.8 | 9.3* | -63.6 | 3.8
C=CCn1c(O)c(/C=N/NC(=O)CCCC)c(=O)[nH]c1=S | . | -0.2 | . | 69.1*
O=c1[nH]c(=O)n(Cc2ccco2)c(O)c1/C=N/N1CCCCC1 | . | -4.8 | . | +
Cn1c(O)c(C(c2ccccn2)c2c(O)n(C)c(=S)n(C)c2=O)c(=O)n(C)c1=S | . | . | . | 18.0
CCn1c(O)c(/C=N/NC(=O)c2ccccc2)c(=O)[nH]c1=S | . | -1.1 | . | 63.1*
CCCCCCC(=O)N/N=C/c1c(O)n(C2CC2)c(=S)[nH]c1=O | . | 0.4 | . | 30.1*
Cn1c(O)c(C(c2ccncc2)c2c(O)n(C)c(=S)n(C)c2=O)c(=O)n(C)c1=S | -0.4 | . | 6.3 | 46.8*
O=C(N/N=C/c1c(O)n(CCc2ccc(F)cc2)c(=O)[nH]c1=O)c1ccncc1 | . | 2.0 | . | 65.4*
